Results taken from PMC7862700, “An all-to-all approach to the identification of sequence-specific readers for epigenetic DNA modifications on cytosine”.

What was measured:
Test in all cases: DAPPL (digital affinity profiling via proximity ligation, sequencing); 10 mM Tris-HCl pH 7.5, 50 mM NaCl, 1 mM DTT, 4% glycerol, room temperature, 30 min; GST-TFs on glutathione beads, 16-mer random dsDNA library, 0.1% formaldehyde crosslink after washing; high values mean tight binding
FLI1 = target: T1, FLI1 (Homo sapiens, UniProt Q01543 1-452); conditions: protein: recombinant; tags: N-terminal GST; dsDNA, one strand shown
T1 sequence: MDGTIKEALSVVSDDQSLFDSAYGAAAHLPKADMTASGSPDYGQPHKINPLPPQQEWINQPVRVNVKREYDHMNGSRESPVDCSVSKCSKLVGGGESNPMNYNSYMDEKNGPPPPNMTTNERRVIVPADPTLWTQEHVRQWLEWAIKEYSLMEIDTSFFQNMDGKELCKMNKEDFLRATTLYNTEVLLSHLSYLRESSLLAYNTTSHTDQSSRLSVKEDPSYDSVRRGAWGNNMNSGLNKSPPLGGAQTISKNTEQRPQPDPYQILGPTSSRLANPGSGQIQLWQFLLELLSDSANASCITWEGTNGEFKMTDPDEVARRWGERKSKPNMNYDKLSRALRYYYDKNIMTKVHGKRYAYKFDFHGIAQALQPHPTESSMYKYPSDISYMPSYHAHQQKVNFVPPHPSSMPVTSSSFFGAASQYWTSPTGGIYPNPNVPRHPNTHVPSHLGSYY
Procedure, shortened: (§1)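 GST fusions of human transcription factors were expressed in yeast and captured with glutathione beads. Once given DNA barcodes and pooled alongside a tag-only sample, they were incubated for 30 min at room temperature with 200 nmole of a random double-stranded 16-mer DNA library in Tris/NaCl/DTT/glycerol buffer, then washed, crosslinked (0.1% formaldehyde), proximity-ligated, PCR-amplified and sequenced on an Illumina NextSeq500. The binding signal of each hexamer is its read frequency for a factor divided by its frequency for the tag-only sample.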

ELK1 = target: T2, ELK1 (Homo sapiens, UniProt P19419 1-428); conditions: protein: recombinant; tags: N-terminal GST; dsDNA, one strand shown
T2 sequence: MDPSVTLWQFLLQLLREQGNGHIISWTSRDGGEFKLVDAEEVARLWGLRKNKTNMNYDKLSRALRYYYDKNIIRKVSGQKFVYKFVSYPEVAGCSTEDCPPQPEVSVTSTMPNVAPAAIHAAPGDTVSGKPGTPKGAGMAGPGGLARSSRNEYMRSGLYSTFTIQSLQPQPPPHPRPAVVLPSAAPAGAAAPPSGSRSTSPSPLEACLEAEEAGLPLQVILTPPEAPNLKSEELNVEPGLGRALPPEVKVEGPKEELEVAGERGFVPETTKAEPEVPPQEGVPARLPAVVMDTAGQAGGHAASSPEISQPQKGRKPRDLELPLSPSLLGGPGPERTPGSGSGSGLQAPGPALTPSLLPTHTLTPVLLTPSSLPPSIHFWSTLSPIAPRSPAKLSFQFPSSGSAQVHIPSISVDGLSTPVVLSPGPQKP
Procedure, shortened: as §1

GABPA = target: T3, GABPA (Homo sapiens, UniProt Q06546 1-454); conditions: protein: recombinant; tags: N-terminal GST; dsDNA, one strand shown
T3 sequence: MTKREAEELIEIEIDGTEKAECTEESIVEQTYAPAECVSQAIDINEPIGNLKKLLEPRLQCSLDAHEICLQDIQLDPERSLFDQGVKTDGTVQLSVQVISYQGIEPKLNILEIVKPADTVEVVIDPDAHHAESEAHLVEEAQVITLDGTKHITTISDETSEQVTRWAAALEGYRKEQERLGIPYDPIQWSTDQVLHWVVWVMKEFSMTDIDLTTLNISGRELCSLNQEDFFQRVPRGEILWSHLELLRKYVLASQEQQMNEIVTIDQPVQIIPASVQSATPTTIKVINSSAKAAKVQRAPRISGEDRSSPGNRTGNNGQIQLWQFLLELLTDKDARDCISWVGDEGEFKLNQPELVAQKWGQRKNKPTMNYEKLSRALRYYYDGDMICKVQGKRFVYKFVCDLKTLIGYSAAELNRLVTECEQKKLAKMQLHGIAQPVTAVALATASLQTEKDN
Procedure, shortened: as §1

ERG = target: T4, ERG (Homo sapiens, UniProt P11308 1-479); conditions: protein: recombinant; tags: N-terminal GST; dsDNA, one strand shown
T4 sequence: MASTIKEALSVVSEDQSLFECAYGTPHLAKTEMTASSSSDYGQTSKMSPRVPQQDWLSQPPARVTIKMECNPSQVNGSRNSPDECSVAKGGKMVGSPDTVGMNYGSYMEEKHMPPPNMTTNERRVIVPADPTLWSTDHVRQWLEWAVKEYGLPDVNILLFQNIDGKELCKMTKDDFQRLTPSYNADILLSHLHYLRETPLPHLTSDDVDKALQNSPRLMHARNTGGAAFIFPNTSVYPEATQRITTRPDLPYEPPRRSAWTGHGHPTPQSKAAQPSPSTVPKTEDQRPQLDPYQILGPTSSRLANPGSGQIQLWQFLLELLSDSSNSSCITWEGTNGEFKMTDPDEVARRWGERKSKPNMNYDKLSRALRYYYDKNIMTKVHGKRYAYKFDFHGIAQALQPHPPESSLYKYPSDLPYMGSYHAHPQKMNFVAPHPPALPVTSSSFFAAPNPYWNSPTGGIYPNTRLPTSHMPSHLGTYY
Procedure, shortened: as §1

ELF1 = ELF1 (Homo sapiens, UniProt P32519 1-619); conditions: protein: recombinant; tags: N-terminal GST; dsDNA, one strand shown
Procedure, shortened: as §1

EHF = target: T5, EHF (Homo sapiens, UniProt Q9NZC4 1-300); conditions: protein: recombinant; tags: N-terminal GST; dsDNA, one strand shown
T5 sequence: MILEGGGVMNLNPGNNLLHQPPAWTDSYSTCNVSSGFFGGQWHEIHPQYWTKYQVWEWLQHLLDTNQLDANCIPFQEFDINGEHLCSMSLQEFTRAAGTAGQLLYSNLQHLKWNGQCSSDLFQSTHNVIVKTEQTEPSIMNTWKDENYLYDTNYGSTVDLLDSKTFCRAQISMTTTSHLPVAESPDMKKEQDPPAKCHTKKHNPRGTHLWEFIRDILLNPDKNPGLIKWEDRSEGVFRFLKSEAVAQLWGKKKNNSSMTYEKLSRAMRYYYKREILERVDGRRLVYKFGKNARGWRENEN
Procedure, shortened: as §1

SPI1 = SPI1 (Homo sapiens, UniProt P17947 1-270); conditions: protein: recombinant; tags: N-terminal GST; dsDNA, one strand shown
Procedure, shortened: as §1

SPIB = SPIB (Homo sapiens, UniProt Q01892 1-262); conditions: protein: recombinant; tags: N-terminal GST; dsDNA, one strand shown
Procedure, shortened: as §1

ELK3 = target: T6, ELK3 (Homo sapiens, UniProt P41970 1-407); conditions: protein: recombinant; tags: N-terminal GST; dsDNA, one strand shown
T6 sequence: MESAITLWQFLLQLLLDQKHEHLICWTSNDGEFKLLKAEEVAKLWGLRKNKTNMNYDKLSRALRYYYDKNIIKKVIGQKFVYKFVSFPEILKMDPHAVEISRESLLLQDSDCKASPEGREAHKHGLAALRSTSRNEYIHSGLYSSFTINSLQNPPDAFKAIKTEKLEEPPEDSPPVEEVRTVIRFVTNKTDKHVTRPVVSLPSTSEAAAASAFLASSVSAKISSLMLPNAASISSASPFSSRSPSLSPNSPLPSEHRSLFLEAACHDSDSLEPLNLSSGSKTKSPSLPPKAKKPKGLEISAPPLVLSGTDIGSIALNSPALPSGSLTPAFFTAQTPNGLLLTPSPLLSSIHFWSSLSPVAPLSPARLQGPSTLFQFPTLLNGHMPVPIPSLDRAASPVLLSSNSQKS
Procedure, shortened: as §1

FEV = target: T7, FEV (Homo sapiens, UniProt Q99581 1-238); conditions: protein: recombinant; tags: N-terminal GST; dsDNA, one strand shown
T7 sequence: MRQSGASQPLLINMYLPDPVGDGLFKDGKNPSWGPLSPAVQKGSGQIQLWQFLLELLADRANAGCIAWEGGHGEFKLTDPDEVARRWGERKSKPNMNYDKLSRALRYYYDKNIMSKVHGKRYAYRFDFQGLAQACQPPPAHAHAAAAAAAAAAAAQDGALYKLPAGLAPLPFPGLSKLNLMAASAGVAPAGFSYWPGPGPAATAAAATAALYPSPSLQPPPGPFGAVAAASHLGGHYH
Procedure, shortened: as §1

ETV5 = ETV5 (Homo sapiens, UniProt P41161 1-510); conditions: protein: recombinant; tags: N-terminal GST; dsDNA, one strand shown
Procedure, shortened: as §1

HSF1 = HSF1 (Homo sapiens, UniProt Q00613 1-529); conditions: protein: recombinant; tags: N-terminal GST; chain copies: 3; dsDNA, one strand shown
Procedure, shortened: as §1

SPIC = target: T8, SPIC (Homo sapiens, UniProt Q8N5J4 1-248); conditions: protein: recombinant; tags: N-terminal GST; dsDNA, one strand shown
T8 sequence: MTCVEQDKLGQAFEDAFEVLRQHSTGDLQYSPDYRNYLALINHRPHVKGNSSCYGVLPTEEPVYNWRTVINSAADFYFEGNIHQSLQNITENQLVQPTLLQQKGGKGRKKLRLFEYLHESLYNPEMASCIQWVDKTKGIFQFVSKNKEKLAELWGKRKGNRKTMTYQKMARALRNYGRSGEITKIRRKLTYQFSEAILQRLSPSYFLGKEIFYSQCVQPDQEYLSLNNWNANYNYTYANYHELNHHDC
Procedure, shortened: as §1

ELF4 = ELF4 (Homo sapiens, UniProt Q99607 1-663); conditions: protein: recombinant; tags: N-terminal GST; dsDNA, one strand shown
Procedure, shortened: as §1

ELK4 = target: T9, ELK4 (Homo sapiens, UniProt P28324-2 1-405); conditions: protein: recombinant; tags: N-terminal GST; dsDNA, one strand shown
T9 sequence: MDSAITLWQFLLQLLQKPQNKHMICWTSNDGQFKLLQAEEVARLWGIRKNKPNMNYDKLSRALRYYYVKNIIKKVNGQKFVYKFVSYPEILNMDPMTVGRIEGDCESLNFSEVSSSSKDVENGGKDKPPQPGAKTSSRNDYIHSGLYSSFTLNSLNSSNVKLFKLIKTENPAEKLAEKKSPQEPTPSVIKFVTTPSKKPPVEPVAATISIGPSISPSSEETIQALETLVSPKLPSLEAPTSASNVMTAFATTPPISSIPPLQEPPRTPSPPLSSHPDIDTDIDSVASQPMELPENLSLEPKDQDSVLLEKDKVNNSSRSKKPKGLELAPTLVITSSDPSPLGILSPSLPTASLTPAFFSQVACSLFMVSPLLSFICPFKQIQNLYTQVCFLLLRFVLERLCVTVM
Procedure, shortened: as §1

ETV2 = target: T10, ETV2 (Homo sapiens, UniProt O00321 1-342); conditions: protein: recombinant; tags: N-terminal GST; dsDNA, one strand shown
T10 sequence: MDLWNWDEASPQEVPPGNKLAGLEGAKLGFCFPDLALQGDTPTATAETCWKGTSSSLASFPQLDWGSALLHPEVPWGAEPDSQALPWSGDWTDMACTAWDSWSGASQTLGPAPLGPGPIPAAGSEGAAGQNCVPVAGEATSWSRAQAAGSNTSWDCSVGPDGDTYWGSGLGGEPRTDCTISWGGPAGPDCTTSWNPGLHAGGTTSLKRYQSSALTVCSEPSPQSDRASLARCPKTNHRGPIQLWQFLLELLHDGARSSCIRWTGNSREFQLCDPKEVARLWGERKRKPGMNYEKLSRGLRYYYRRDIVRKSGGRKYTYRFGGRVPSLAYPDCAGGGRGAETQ
Procedure, shortened: as §1

ELF3 = target: T11, ELF3 (Homo sapiens, UniProt P78545 1-371); conditions: protein: recombinant; tags: N-terminal GST; dsDNA, one strand shown
T11 sequence: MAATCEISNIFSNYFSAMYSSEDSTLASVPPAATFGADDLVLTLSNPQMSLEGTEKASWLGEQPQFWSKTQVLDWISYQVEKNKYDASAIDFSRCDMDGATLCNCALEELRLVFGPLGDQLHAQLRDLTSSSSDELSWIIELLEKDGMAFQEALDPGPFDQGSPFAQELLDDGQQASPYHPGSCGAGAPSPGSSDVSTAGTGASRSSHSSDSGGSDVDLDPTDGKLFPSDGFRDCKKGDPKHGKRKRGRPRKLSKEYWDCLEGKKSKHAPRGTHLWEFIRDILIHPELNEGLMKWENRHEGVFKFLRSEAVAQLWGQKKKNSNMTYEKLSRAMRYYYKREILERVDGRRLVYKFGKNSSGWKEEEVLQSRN
Procedure, shortened: as §1

ETV1 = ETV1 (Homo sapiens, UniProt P50549 1-477); conditions: protein: recombinant; tags: N-terminal GST; dsDNA, one strand shown
Procedure, shortened: as §1

Chain of ETV5 (P41161 whole entry): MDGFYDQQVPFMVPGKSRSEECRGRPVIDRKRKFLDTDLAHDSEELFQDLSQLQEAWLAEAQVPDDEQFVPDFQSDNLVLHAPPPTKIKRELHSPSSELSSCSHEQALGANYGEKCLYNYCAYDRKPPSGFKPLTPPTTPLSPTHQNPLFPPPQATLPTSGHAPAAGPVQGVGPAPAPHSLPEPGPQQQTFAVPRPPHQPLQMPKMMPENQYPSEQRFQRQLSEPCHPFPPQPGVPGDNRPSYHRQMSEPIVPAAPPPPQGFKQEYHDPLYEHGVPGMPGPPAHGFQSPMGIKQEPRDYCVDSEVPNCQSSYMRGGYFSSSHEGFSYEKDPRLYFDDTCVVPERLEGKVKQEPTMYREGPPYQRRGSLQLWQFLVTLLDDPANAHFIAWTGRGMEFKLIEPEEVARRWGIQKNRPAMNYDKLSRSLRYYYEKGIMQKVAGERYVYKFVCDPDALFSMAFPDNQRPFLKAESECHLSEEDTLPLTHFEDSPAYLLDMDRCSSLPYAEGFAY
Chain of ELF1 (P32519 whole entry): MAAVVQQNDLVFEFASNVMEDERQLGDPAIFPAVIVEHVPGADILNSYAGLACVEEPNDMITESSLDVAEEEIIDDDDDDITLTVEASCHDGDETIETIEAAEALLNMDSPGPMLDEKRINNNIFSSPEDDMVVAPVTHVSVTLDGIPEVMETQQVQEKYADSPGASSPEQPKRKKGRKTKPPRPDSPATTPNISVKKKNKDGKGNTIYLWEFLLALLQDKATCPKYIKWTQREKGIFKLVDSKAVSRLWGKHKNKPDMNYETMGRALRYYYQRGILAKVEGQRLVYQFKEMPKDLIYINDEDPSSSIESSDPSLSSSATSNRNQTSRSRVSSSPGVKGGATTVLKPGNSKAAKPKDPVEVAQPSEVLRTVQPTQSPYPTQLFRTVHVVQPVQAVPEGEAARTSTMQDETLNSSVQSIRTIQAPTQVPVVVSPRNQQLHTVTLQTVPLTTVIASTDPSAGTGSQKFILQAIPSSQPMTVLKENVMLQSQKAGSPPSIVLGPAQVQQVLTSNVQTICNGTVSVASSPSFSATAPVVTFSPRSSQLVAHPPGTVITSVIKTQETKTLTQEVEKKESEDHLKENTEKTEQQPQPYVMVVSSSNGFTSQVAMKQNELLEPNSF
Chain of SPIB (Q01892 whole entry): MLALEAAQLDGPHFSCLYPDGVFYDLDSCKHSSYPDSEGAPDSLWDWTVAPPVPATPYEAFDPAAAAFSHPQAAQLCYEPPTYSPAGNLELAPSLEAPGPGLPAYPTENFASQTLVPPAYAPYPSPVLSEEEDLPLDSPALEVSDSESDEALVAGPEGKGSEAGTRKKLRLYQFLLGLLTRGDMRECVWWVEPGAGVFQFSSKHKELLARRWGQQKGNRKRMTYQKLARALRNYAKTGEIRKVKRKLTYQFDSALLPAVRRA
Chain of ELF4 (Q99607 whole entry): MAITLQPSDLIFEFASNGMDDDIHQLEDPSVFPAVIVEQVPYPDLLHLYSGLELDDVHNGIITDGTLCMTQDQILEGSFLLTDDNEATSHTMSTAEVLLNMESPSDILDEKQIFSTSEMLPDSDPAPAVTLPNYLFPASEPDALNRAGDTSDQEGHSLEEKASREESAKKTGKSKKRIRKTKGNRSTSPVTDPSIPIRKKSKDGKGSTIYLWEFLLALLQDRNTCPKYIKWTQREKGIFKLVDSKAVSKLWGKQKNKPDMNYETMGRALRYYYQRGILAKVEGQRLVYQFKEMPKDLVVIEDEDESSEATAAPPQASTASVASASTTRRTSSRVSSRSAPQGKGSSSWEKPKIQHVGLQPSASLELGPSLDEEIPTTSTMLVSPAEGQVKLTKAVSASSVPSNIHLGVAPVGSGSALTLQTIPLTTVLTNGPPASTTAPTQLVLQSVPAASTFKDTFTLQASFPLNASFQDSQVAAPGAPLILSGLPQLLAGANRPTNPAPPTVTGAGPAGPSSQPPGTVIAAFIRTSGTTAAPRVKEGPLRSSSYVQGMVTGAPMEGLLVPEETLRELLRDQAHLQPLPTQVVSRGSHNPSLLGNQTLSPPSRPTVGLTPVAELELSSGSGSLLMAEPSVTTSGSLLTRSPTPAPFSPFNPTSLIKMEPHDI
Chain of HSF1 (Q00613 whole entry): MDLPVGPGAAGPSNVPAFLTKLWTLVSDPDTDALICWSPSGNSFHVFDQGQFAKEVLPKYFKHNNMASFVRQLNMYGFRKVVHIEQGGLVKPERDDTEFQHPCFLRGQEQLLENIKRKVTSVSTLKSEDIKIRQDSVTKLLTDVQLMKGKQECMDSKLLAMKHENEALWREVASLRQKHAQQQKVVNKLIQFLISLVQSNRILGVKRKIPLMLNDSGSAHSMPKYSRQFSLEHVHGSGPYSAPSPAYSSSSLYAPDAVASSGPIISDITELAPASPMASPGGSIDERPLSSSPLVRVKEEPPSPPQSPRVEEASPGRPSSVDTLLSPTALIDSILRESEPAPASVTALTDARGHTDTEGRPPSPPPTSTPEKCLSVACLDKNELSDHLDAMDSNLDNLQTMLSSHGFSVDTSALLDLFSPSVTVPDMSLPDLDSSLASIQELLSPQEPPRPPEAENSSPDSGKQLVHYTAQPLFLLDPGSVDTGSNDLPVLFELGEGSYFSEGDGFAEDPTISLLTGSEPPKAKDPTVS
Chain of ETV1 (P50549 whole entry): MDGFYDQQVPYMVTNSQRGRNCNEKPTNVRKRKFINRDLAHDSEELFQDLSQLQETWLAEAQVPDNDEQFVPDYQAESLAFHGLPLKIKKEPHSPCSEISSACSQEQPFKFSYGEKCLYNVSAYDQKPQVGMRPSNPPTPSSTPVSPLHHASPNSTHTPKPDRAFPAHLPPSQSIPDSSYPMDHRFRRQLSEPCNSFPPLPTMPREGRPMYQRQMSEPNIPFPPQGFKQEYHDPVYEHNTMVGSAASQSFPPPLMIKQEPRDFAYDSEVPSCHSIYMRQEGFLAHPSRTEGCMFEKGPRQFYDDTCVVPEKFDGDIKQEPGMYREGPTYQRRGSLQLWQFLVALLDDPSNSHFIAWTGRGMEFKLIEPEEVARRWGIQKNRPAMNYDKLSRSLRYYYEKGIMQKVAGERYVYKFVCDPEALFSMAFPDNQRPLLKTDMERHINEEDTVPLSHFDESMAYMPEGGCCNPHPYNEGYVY

Q: How did the binding signal (FLI1) turn out when TGAATG was run?
A: 1.16 fold enrichment (6-mer frequency, TF over GST control)

Q: And the binding signal (ELK1)?
A: 1.28 fold enrichment (6-mer frequency, TF over GST control)

Q: And the binding signal (GABPA)?
A: 1.17 fold enrichment (6-mer frequency, TF over GST control)

Q: And the binding signal (ERG)?
A: 1.21 fold enrichment (6-mer frequency, TF over GST control)

Q: What about the binding signal (ELF1) of the same sequence?
A: 1.2 fold enrichment (6-mer frequency, TF over GST control)

Q: And the binding signal (EHF)?
A: 1.19 fold enrichment (6-mer frequency, TF over GST control)

Q: What about the binding signal (SPI1) of the same sequence?
A: 1.26 fold enrichment (6-mer frequency, TF over GST control)

Q: And the binding signal (SPIB)?
A: 1.23 fold enrichment (6-mer frequency, TF over GST control)

Q: And the binding signal (ELK3)?
A: 1.09 fold enrichment (6-mer frequency, TF over GST control)

Q: What about the binding signal (FEV) of the same sequence?
A: 1.19 fold enrichment (6-mer frequency, TF over GST control)

Q: What about the binding signal (ETV5) of the same sequence?
A: 1.1 fold enrichment (6-mer frequency, TF over GST control)

Q: What about the binding signal (HSF1) of the same sequence?
A: 1.15 fold enrichment (6-mer frequency, TF over GST control)

Q: What about the binding signal (SPIC) of the same sequence?
A: 1.03 fold enrichment (6-mer frequency, TF over GST control)

Q: What about the binding signal (ELF4) of the same sequence?
A: 1.16 fold enrichment (6-mer frequency, TF over GST control)

Q: What about the binding signal (ELK4) of the same sequence?
A: 1.2 fold enrichment (6-mer frequency, TF over GST control)

Q: And the binding signal (ETV2)?
A: 1.37 fold enrichment (6-mer frequency, TF over GST control)

Q: And the binding signal (ELF3)?
A: 1.08 fold enrichment (6-mer frequency, TF over GST control)

Q: And the binding signal (ETV1)?
A: 1.14 fold enrichment (6-mer frequency, TF over GST control)
